Compounds without any hit were thinned out: in the full panel of roughly 79,000, 15% have a hit. Rule as the data show it: active = growth inhibition above about 70%; inactive = the rest.
What was measured:
[1] = NCI Yeast Anticancer Drug Screen. Data for the rad50 strain (AID 155);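 also: 0% = growth of vehicle-only cultures of the same strain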; conditions: S. cerevisiae rad50 strain growth inhibition; at 50.0 µM; hits give high values
Method in brief: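 Relative growth inhibition (compound vs vehicle) was measured in yeast with a defined repair-gene alteration.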

[2] = NCI Yeast Anticancer Drug Screen. Data for the mec2-1 strain (AID 157); conditions: S. cerevisiae mec2-1 strain, at 50.0 µM, hits give high values
Method in brief: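 Using mec2-1 yeast: add compound, measure growth, express inhibition versus vehicle-treated cultures.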

[3] = NCI Yeast Anticancer Drug Screen. Data for the sgs1 mgt1 strain (AID 161);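 also: 0% = growth of cultures given vehicle only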; conditions: S. cerevisiae sgs1 mgt1 strain, at 50.0 µM, hits give high values
Method in brief: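 This yeast growth screen uses a strain with defined DNA-repair lesions; compound-treated growth is compared with vehicle-treated growth.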

[4] = NCI Yeast Anticancer Drug Screen. Data for the cln2 rad14 strain (AID 165);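 also: 0% = growth equal to vehicle treated cultures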; conditions: S. cerevisiae cln2 rad14 strain, at 50.0 µM, hits give high values
Method in brief: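 Yeast strain cln2 rad14, bearing defects in cell cycle control and DNA repair, serves as the test system; values reflect growth inhibition compared with vehicle.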

[5] = NCI Yeast Anticancer Drug Screen. Data for the bub3 strain (AID 167); conditions: S. cerevisiae bub3 mutant strain, at 50.0 µM, hits give high values
Method in brief: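 Screening used yeast with an engineered genetic alteration affecting cell cycle control. Compound-exposed cultures were compared with vehicle cultures, and reduced growth was taken as inhibition.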

[6] = NCI Yeast Anticancer Drug Screen. Data for the mlh1 rad18 strain (AID 175); conditions: S. cerevisiae mlh1 rad18 strain growth inhibition; at 50.0 µM; hits give high values
Method in brief: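 Steps: expose repair-defective yeast to compound; measure growth; express inhibition against vehicle-treated controls.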

Measured: growth inhibition

COC1N(C2C=CC(CO)O2)C(=O)NC(=O)C1(C)Br (stereo unspecified)
inactive: [1] -4.8% | [2] -18.1% | [3] 2.8% | [4] 2.75% | [5] -17.8% | [6] 15.8%

Nc1nc(N)c2nc(CNc3ccc(C(=O)NC(CCCNC(=O)c4ccccc4C(=O)O)C(=O)O)cc3)cnc2n1 (stereo unspecified)
inactive: [1] -14.1% | [2] 30.4% | [3] 7.6% | [4] -28.3% | [5] -37.9% | [6] -9.95%

O=C1NC(Cc2cccc(I)c2)C(=O)N1c1ccccc1 (stereo unspecified)
inactive: [1] 37.3% | [2] 3.1% | [3] 31.9% | [4] 28.8% | [5] 16.4% | [6] 29.4%

CC(C/C=C(/C=O)C(C)CC(C)(C)C)CC(C)(C)C (stereo unspecified)
inactive: [1] 43.9% | [2] 20.2% | [3] 36.3% | [4] -24.1% | [5] 4.85% | [6] 61.8%

CCOC(=O)/C=C(/O)CC(=O)OCC.[Cu+2]
inactive: [1] -11.8% | [2] -1.8% | [3] -5.7% | [4] -21% | [5] -17.1% | [6] -0.45%

O=C(NCC(O)CNC(=O)C(F)(F)F)C(F)(F)F
inactive: [1] 5.2% | [2] 7.75% | [3] 8.75% | [4] 28.4% | [5] 14.4% | [6] -27.2%

O=C(N[C@H](CO)[C@H](O)c1ccc([N+](=O)[O-])cc1)C(Cl)Cl
inactive: [1] 25.2% | [2] -4.05% | [3] 28.9% | [4] 9.55% | [5] 35.6% | [6] 10.7%

O=C(COc1ccc(Cl)c(Cl)c1)NCc1ccc([N+](=O)[O-])cc1
inactive: [1] 0.35% | [2] 28.2% | [3] 20.9% | [4] -10.7% | [5] 27.8% | [6] 22.9%

CCC1(CCCCCBr)OCCO1
inactive: [1] 13.9% | [2] 12.6% | [3] 19.6% | [4] 10.2% | [5] 14.8% | [6] 7.9%

COC(=O)C(=O)c1cc(C)n(C)c(=O)c1CN1C(=O)c2ccccc2C1=O
inactive: [1] -14.2% | [2] 14.8% | [3] 13.8% | [4] -18.9% | [5] -11.8% | [6] -12.8%

COC1OC(CO)C(O)C1O (stereo unspecified)
inactive: [1] -25% | [2] -18.8% | [3] 2.55% | [4] -44.4% | [5] -4.85% | [6] -9.25%

CN(C)C(=Nc1ccccc1)N(C)N
inactive: [1] -1.2% | [2] 5.7% | [3] -12.9% | [4] 0.75% | [5] 1.9% | [6] 0.95%

Cc1ccc(S(=O)(=O)NCCN)cc1
inactive: [1] 9.45% | [2] 11.2% | [3] 24.2% | [4] -19.5% | [5] -6.4% | [6] -3.3%

CC(=O)OCC1CCCCO1 (stereo unspecified)
inactive: [1] 2.6% | [2] -1.65% | [3] -6.1% | [4] -0.2% | [5] -0.2% | [6] -4.7%

CCNC1(C(N)=O)CCN(Cc2ccccc2)CC1
inactive: [1] -14.6% | [2] -55.8% | [3] -31.1% | [4] 5.1% | [5] -30.4% | [6] -22.7%

CC(=O)OC1CC(c2ccccc2)N(C)C(c2ccccc2)C1 (stereo unspecified)
inactive: [1] 6.85% | [2] -8% | [3] 2.55% | [4] -7.9% | [5] -3.15% | [6] 10.6%

CCC(C)N=Cc1ccccc1O.CCC(C)N=Cc1ccccc1O.[Cu] (stereo unspecified)
inactive: [1] 33.7% | [2] -10.3% | [3] 28.4% | [4] -44.7% | [5] 2.1% | [6] 11.2%

COC(=O)c1cc2ccccc2n1C
inactive: [1] -25.7% | [2] -45.6% | [3] -30.9% | [4] 16.1% | [5] -6.95% | [6] -8.15%

CCCCCCCCCCCCCCCC(=O)ON1C(=S)NC(C)(c2ccccc2)C1=S (stereo unspecified)
inactive: [1] -0.65% | [2] 5.45% | [3] 9.15% | [4] -4.05% | [5] 13.4% | [6] -17.6%

O=C([O-])c1ccc(C(=O)[O-])cc1.O=C([O-])c1ccc(C(=O)[O-])cc1.[Mo+2].[Mo+2]
inactive: [1] -38.6% | [2] 18.1% | [3] 2.85% | [4] 9.1% | [5] -11.8% | [6] 16.6%

O=C1Nc2ncnc(Cl)c2Cc2ccccc21
inactive: [1] -2.6% | [2] -6.9% | [3] -0.75% | [4] -12.9% | [5] -6.15% | [6] -12.1%
